Consider eight compounds from PubChem BioAssay (NCI).

Assay in all cases: NCI-60 one-dose screen, 48 h (100 = growth as untreated, 0 = no growth, -100 = all killed)
What all share (settings): 10 µM unless noted

The subject of assay [1] is NCI-H23 lung.
In assay [2] the test system is NCI-H226 lung.
In assay [3] the test system is NCI-H322M lung.
Assay [4] relates to HOP-62 NSCLC.
For assay [5], the system named is NCI-H460 lung.
The test system of assay [6] is NCI-H522 lung.
In assay [7] the test system is A549/ATCC NSCLC.
Assay [8] relates to 786-0 renal.
The test system of assay [9] is COLO 205 colon.
In assay [10] the test system is DU-145 prostate.
Assay [11] has as its system K-562 leukemia.
Assay [12] deals with MALME-3M melanoma.
For assay [13], the system named is MDA-MB-231 breast.
In assay [14] the test system is RXF 393 renal.
Assay [15] relates to SF-268 CNS.
The test system of assay [16] is SF-295 CNS.
Assay [17] concerns SF-539 CNS.
For assay [18], the system named is UACC-257 melanoma.
Assay [19] has as its system M14 melanoma.
For assay [20], the system named is HCT-15 colon.

Molecules are shown by their SMILES. About 83,000 compounds went through this panel and 20% of them were active in at least one assay; those are over-represented in the sample as a whole.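 Cell lines were cultured in 96-well plates, exposed to a single compound concentration, and assessed for percent growth 48 hours later.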 A number with no mark means an inactive call. Active and inactive are the calls of the source. The calls were made as follows: active = growth percent below 10; inactive = the rest.

Turning to `COc1ccc(OC)c2c1[nH]c(=O)c1c3ccccc3cn21`, the growth was -25.8% (active) in assay [1]; 48.4% in assay [2]; -70.7% (active) in assay [3]; -33.6% (active) in assay [4]; -61.2% (active) in assay [5]; -50.4% (active) in assay [6]. Moreover, the growth is -73.2% (active) in assay [7]; -86.3% (active) in assay [8]; -91.1% (active) in [9]; -65% (active) in [10]; 11.2% in assay [11]; -89.4% (active) in [12]. For the same compound, the growth was -89.2% (active) in assay [13]; -79.9% (active) in assay [14]; -64.9% (active) in assay [15]; -76.7% (active) in [16]; -98.5% (active) in assay [17]; -75.5% (active) in [18]. Further, the growth was -54.3% (active) in assay [19] and -46.5% (active) in assay [20].

`C=CC1=C(C(=O)O)N2C(=O)[C@@H](NC(=O)/C(=N\O)c3csc(N)n3)[C@H]2SC1` (stereo in doubt): the growth in [1] was 96%; in assay [2] it was 101%; in [3] it was 109%; in assay [4], 105%; in assay [5] it was 105%; in assay [6], 106%. Further, the growth in assay [7] was 99.4%; in [8], 105%; in assay [9] it was 103%; in assay [10], 113%; in assay [11], 104%; in assay [12] it was 111%. Besides, the growth in [13] was 105%; in assay [14], 117%; in [15], 108%; in [16], 104%; in assay [17], 95.2%; in assay [18] it was 96.3%. For the same compound, the results for the growth in [19] and in assay [20] were 114% and 105%, respectively.

For `CC1SC(c2c(Cl)cccc2Cl)N(NC(=O)c2[nH]c3ccc(F)cc3c2-c2ccccc2)C1=O` (stereo not given), the growth in [1] was 48%; in assay [2] it was 58.5%; in [3] it was 4.84% (active); in assay [4] it was -44.6% (active); in assay [5] it was 8.08% (active); in assay [6] it was 69%. In addition, the growth in assay [7] was -1.11% (active); in [8], 33.8%; in assay [9] it was 35.1%; in [10], 24.1%; in assay [11], 71.6%; in assay [12], 1.97% (active). The growth in [13] is 0.445% (active); in [14], 26.5%; in [15] it was 44.3%; in assay [16], 6.65% (active); in [17] it was 71.5%; in assay [18], 93.9%. For the same compound, the growth in [19] is 62.8%; in assay [20], 65.1%.

In the case of `NC(=Nc1ccccc1)SCCCCSC(N)=Nc1ccccc1`, the growth is 71.2% in assay [1]; 95% in [2]; 85.2% in [3]; 82.2% in [4]; 101% in assay [5]; 79.1% in assay [6]. Also, the growth in assay [7] is 85.1%; in assay [8], 79.5%; in assay [9], 125%; in assay [10] it was 93.5%; in assay [11], 44.5%; in [12], 102%. Besides, the growth in [13] was 67.5%; in assay [14], 73.6%; in [15], 90%; in assay [16] it was 77.5%; in assay [17], 114%; in assay [18] it was 101%. For the same compound, the growth in assay [19] is 84.6%; in [20] it was 83.1%.

As to `CCN(CC)CCNc1ccc(Cl)cc1Cl`, the growth was 101% in assay [1]; 108% in assay [2]; 94.9% in [3]; 95.8% in [4]; 107% in assay [5]; 98.5% in [6]. For the same compound, the growth was 107% in [7]; 104% in assay [8]; 108% in [9]; 107% in [10]; 104% in assay [11]; 106% in assay [12]. The growth in [13] is 118%; in assay [14], 103%; in [15], 101%; in assay [16], 109%; in assay [17], 111%; in [18] it was 95%. The results for the growth in assay [19] and in [20] were 102% and 107%, respectively.

`COc1ccc(C2CC(c3ccc(OC)c(OC)c3)=NN2C(=O)c2cc(OC)c(OC)c(OC)c2)cc1` (stereo not given): the growth is 46.6% in assay [1]; 51.9% in assay [2]; 37.7% in assay [3]; 34.8% in assay [4]; 6.07% (active) in assay [5]; -35.9% (active) in assay [6]. Further, the growth in assay [7] was 27.2%; in [8], 26.7%; in assay [9], 8.03% (active); in assay [10] it was 11.6%; in assay [11], 28.3%; in assay [12], 57.7%. For the same compound, the growth in assay [13] was 12.6%; in assay [14] it was -21.4% (active); in assay [15], 54.7%; in [16], 4.28% (active); in [17], -14.5% (active); in [18] it was 66.3%. The growth in assay [19] was -11.8% (active); in assay [20], 32.8%.

For `CCCc1nn(C)c2c(=O)[nH]c(-c3cc(S(=O)(=O)N4CCN(C)CC4)ccc3OCC)nc12`, the growth in assay [1] was 99%; in [2], 102%; in assay [3], 101%; in assay [4], 104%; in assay [5] it was 114%; in assay [6], 88.9%. Also, the growth in assay [7] was 96.2%; in assay [8] it was 98.5%; in [9], 99.8%; in assay [10] it was 113%; in assay [11] it was 97.9%; in [12], 102%. The growth was 90.5% in [13]; 120% in [14]; 119% in assay [15]; 93% in assay [16]; 111% in [17]; 97.9% in assay [18]. For the same compound, the growth is 102% in assay [19] and 103% in [20].

Turning to `CCN1CCN(c2cc(-c3cn[nH]c3-c3cc(C)cc(OC)c3)nc(-c3cccnc3)n2)CC1`, the growth in assay [1] is 93.9%; in assay [2], 99.7%; in assay [3], 67.5%; in assay [4] it was 101%; in assay [5], 88.9%; in [6], 75.6%. The growth is 82.3% in assay [7]; 58.1% in [8]; 51.3% in assay [9]; 75% in assay [10]; 21.9% in [11]; 91.9% in assay [12]. In addition, the growth in assay [13] is 58.6%; in [14], 61.2%; in assay [15], 87.3%; in assay [16], 99.9%; in [17] it was 83%; in assay [18], 84.8%. Further, the results for the growth in assay [19] and in [20] were 83.1% and 19.2%, respectively.
